Measured values: PubChem BioAssay (Tox21)
Results filed as inconclusive are left out. A call without a number means that no potency is given here. Values without a mark were called inactive. Active and inactive are the calls of the source. Unless noted, the call rests on the fitted dose curve; in most records, active means well fitted curve in the direction sought with a large enough effect in the repeat runs; inconclusive means weak or mixed curves; inactive means no such curve, though single readings can be large; an effect the other way counts as inactive or inconclusive.

Assays:
[1] = target: Retinoic acid receptor RXR-alpha (Homo sapiens) (UniProt P19793); assay: qHTS assay to identify small molecule agonists of the RXR signaling pathway (AID 1159527; calls by dose curve; further: nearly all actives have a fitted effect of over 35% in size)
Summary of the method: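 Compounds in DMSO were added to RXR-alpha-UAS-bla HEK 293T cells kept in 2% charcoal-stripped serum, and incubated 16 hr at 37 C with 5% CO2. Reporter signal came from a 2 hr B/G FRET substrate step.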

[2] = qHTS assay to identify small molecule antagonists of the retinoid acid receptor (RAR) signaling pathway - cell viability counter screen (AID 1159551); further: nearly all actives have a fitted effect of over 35% in size
Summary of the method: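 Luminescent ATP quantitation (CellTiter-Glo) gave cell viability in C3RL4 cells exposed to test chemicals for 6 h at 37 C alongside 1 uM final retinol.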

[3] = qHTS assay to identify small molecule antagonists of the retinoic acid receptor (RAR) signaling pathway (AID 1159552; further: nearly all actives have a fitted effect of over 50% in size)
Summary of the method: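 Antagonism of retinol-induced RARE reporter activity was measured in C3RL4 cells. Exposure to compounds and 1 uM final retinol lasted 6 hr at 37 C, with luminescence as endpoint.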

[4] = qHTS assay to identify small molecule agonists of the retinoic acid receptor (RAR) signaling pathway (AID 1159553)
Summary of the method: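 Luminescence from a RARE-driven luciferase reporter in C3RL4 cells served as the read-out, measured after 30 min with detection reagent at room temperature. Compounds in DMSO were applied for 6 hr at 37 C following overnight seeding.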

[5] = qHTS assay to identify small molecule antagonists of the estrogen related receptor (ERR) signaling pathway from Tox21 library - cell viability counter screen (AID 1224834); further: nearly all actives have a fitted effect of over 30% in size
Summary of the method: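 Fluorescence from CellTiter-Fluor gives the viability read-out, taken 30 min after reagent addition. Before that, ERR cells seeded 6 h earlier were incubated with compounds for 17.5 h at 37 C.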

[6] = target: Luciferin 4-monooxygenase (Photinus pyralis) (UniProt P08659); assay: qHTS assay to identify small molecule inhibitors of firefly luciferase (AID 1224835); further: nearly all actives have a fitted effect of over 25% in size; further: potency means the concentration at half of the fitted maximal effect
Summary of the method: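 Inhibition of purified Photinus luciferase is measured by luminescence. Substrate levels (D-luciferin, ATP) sit at their KM values. Each compound is tested in a concentration series.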

[7] = qHTS assay to identify small molecule agonists of the constitutive androstane receptor (CAR) signaling pathway - cell viability counter screen (AID 1224836); further: series mostly up to about 92 µM; nearly all actives have a fitted effect of over 45% in size
Summary of the method: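 Double-stable HepG2 hepatoma cells (hCAR plus CYP2B6-2.2kb) are treated for 23 h at 37 C with test compounds in 15-point concentration series. PK11195 at 0.75 uM final is co-added. Cell viability is quantified by CellTiter-Fluor.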

[8] = qHTS assay to identify small molecule antagonists of the constitutive androstane receptor (CAR) signaling pathway - cell viability counter screen (AID 1224837); further: series mostly up to about 92 µM; nearly all actives have a fitted effect of over 45% in size
Summary of the method: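 HepG2-CYP2B6-hCAR cells, 2500/well, 4 hr pre-incubation; compound titration, 15 conc.; CITCO 50 nM final; 23 hr, 37 C/5% CO2; CellTiter-Fluor, fluorescence intensity.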

[9] = target: Nuclear receptor subfamily 1 group I member 3 (Homo sapiens) (UniProt Q14994); assay: qHTS assay to identify small molecule agonists of the constitutive androstane receptor (CAR) signaling pathway (AID 1224839); further: nearly all actives have a fitted effect of over 15% in size; further: potency means the concentration at half of the fitted maximal effect;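 on activation: HepG2 cells stably carrying human CAR and a CYP2B6 luciferase reporter; series mostly up to about 92 µM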
Summary of the method: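 Readout: firefly luciferase luminescence via ONE-Glo. System: HepG2 double-stable for hCAR and CYP2B6-2.2kb. Conditions: 15-point compound titration, PK11195 at 0.75 uM final, 24 h incubation.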

[10] = qHTS assay to identify small molecule antagonists of the estrogen related receptor signaling pathway with the pleiotropic PPARgamma coactivator (PGC) from Tox21 10K library - cell viability counter screen (AID 1224840; active means well fitted cell-killing curve with a large enough effect in the repeat runs, not every such curve was filed as active; further: nearly all actives have a fitted effect of over 40% in size)
Summary of the method: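 PGC/ERR cells, 2,000/well; 6 h pre-incubation 37 C/5% CO2; cpd in DMSO via pin tool; 17.5 h 37 C; CellTiter-Fluor, 30 min; fluorescence.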

[11] = target: Thyrotropin receptor (Homo sapiens) (UniProt P16473); assay: qHTS assay to identify small molecule agonists of the thyroid stimulating hormone receptor (TSHR) signaling pathway (AID 1224843; calls by dose curve; further: nearly all actives have a fitted effect of over 45% in size)
Summary of the method: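 Screening of the Tox21 10K collection used HEK293 cells engineered with TSHR at 800 cells per well. After a 30-min room-temperature compound exposure, HTRF cAMP reagents were added and fluorescence recorded 1 h later.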

[12] = qHTS assay to identify small molecule agonists of the hypoxia (HIF-1) signaling pathway - cell viability counter screen (AID 1224844; calls by dose curve; further: nearly all actives have a fitted effect of over 50% in size)
Summary of the method: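 ME-180 HRE-bla cells, 2,000/well, 0.5% dialyzed FBS; 5 hr settle, 17 hr compound at 37C/5% CO2; CCF4-AM reporter read first, then CellTiter-Glo luminescence after 30 min RT.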

[13] = qHTS assay to identify small molecule agonists of H2AX (AID 1224845; active means well fitted activation curve with a large enough effect in the signal ratio in the repeat runs, not every such curve was filed as active; the % refers to the signal ratio)
Summary of the method: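 Phospho-H2AX Ser139 measured by HTRF (ex 320 nm; em 665 and 620 nm) after 24 hr antibody incubation. Compounds, 15 concentrations, 0.76% DMSO, were applied to CHO-K1 cells for 3hr at 37C before lysis.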

[14] = qHTS assay to identify small molecule agonists of H2AX - cell viability counter screen (AID 1224847; calls by dose curve;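 further: wild-type CHO-K1 cells; top concentration of the series differs between compounds; nearly all actives have a fitted effect of over 30% in size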)
Summary of the method: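 For this counter screen, overnight-attached CHO-K1 cells received test compounds (15 concentrations, 0.76% DMSO final); 3 hr later at 37C, CellTiter-Glo reagent was added and luminescence recorded after 30 min at room temperature.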

[15] = target: Nuclear receptor subfamily 1 group I member 3 (Homo sapiens) (UniProt Q14994); assay: qHTS assay to identify small molecule antagonists of the constitutive androstane receptor (CAR) signaling pathway (AID 1224838);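 further: HepG2 cells stably expressing hCAR with CYP2B6 luciferase reporter stimulated by CITCO; nearly all actives have a fitted effect of over 40% in size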
Summary of the method: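 HepG2-CYP2B6-hCAR cells; 4 h pre-incubation; cpd (15 conc) + CITCO 50 nM final; 24 h, 37 C/5% CO2; ONE-Glo, luminescence.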

[16] = qHTS assay to identify small molecule agonists of the hypoxia (HIF-1) signaling pathway (AID 1224846; active means well fitted activation curve with a large enough effect in the signal ratio in the repeat runs, not every such curve was filed as active; the % refers to the signal ratio)
Summary of the method: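 Cell line: CellSensor HRE-bla ME-180; 2,000 cells/well; 0.5% dialyzed FBS; 5 h preincubation; DMSO compound pin transfer; 17 h, 37C, 5% CO2; CCF4-AM added; bla FRET signal scored for activation.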

[17] = qHTS assay to identify small molecule agonists of the RXR signaling pathway - cell viability counter screen (AID 1159529);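 further: HEK 293T cells carrying an RXR-alpha UAS beta-lactamase reporter; series mostly up to about 77 µM; nearly all actives have a fitted effect of over 50% in size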
Summary of the method: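 Counter screen: CellTiter-Glo luminescence. Cells: RXR-alpha-UAS-bla HEK 293T. Medium: 2% charcoal-stripped FBS. Treatment: 16 h, 37 C. Reagent incubation: 30 min, RT.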

[18] = qHTS assay to identify small molecule antagonists of the estrogen related receptor signaling pathway with the pleiotropic PPARgamma coactivator (PGC) from Tox21 10K library (AID 1224841; call rule not given here; further: series mostly up to about 92 µM; actives are mostly falling curves and most rising ones were filed inactive; nearly all actives have a fitted effect of over 50% in size)
Summary of the method: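 PGC/ERR cell line, 2,000 cells/well; 6 h pre-incubation 37 C/5% CO2; compounds (DMSO) pinned in; 18 h, 37 C; One-Glo, 30 min RT; luminescence.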

[19] = qHTS assay to identify small molecule agonists of the estrogen related receptor signaling pathway with the pleiotropic PPARgamma coactivator (PGC) from Tox21 10K library (AID 1224842); further: nearly all actives have a fitted effect of over 15% in size
Summary of the method: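 Luminescence from One-Glo (30 min, room temperature) measured after PGC/ERR cells had 18 h at 37 C with pinned compound (23 nL in DMSO). Cells had been seeded at 2,000 per well and pre-incubated 6 h.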

[20] = qHTS assay to identify small molecule antagonists of the estrogen related receptor (ERR) signaling pathway from Tox21 library (AID 1224848); further: nearly all actives have a fitted effect of over 50% in size
Summary of the method: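 Antagonist-mode screen of the Tox21 10K library in an NTP-provided ERR reporter cell line; 18 h compound exposure at 37 C, luminescence measured with ONE-Glo.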

Luciferin 4-monooxygenase (Photinus pyralis), sequence (P08659 whole entry, looked up): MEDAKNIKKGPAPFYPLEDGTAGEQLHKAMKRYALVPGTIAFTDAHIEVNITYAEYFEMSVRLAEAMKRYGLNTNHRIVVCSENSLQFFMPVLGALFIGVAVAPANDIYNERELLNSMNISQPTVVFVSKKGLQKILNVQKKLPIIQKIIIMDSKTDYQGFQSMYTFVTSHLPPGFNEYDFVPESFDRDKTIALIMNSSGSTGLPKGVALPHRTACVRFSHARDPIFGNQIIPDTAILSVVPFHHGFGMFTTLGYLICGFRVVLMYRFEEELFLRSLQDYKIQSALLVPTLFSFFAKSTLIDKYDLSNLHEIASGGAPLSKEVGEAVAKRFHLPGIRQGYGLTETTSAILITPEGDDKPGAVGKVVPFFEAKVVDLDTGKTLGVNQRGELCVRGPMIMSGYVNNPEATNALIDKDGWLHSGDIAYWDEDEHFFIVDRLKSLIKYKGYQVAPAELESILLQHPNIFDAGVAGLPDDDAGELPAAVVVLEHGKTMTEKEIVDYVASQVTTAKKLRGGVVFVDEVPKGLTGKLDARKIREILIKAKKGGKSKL
Thyrotropin receptor (Homo sapiens), sequence (P16473 whole entry, looked up): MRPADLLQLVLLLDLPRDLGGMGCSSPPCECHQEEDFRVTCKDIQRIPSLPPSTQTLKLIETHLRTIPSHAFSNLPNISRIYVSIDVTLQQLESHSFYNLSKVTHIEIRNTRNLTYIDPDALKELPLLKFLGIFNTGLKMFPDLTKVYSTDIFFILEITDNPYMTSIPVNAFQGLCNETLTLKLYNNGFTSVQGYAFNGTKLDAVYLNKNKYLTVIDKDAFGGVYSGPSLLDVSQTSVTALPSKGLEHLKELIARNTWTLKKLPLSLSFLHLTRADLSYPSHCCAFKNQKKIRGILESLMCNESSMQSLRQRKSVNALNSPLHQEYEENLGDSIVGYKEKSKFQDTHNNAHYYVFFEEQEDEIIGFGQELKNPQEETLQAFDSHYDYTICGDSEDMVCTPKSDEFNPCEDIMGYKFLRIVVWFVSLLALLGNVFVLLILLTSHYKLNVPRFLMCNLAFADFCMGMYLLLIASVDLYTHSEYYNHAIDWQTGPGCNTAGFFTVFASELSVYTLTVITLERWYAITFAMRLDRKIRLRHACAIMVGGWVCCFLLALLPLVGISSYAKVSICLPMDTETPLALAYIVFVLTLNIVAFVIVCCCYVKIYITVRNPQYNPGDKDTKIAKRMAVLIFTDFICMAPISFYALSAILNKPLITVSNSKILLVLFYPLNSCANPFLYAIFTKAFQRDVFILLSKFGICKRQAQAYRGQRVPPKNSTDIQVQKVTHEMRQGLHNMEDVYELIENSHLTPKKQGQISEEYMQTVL
Retinoic acid receptor RXR-alpha (Homo sapiens), sequence (P19793 whole entry, looked up): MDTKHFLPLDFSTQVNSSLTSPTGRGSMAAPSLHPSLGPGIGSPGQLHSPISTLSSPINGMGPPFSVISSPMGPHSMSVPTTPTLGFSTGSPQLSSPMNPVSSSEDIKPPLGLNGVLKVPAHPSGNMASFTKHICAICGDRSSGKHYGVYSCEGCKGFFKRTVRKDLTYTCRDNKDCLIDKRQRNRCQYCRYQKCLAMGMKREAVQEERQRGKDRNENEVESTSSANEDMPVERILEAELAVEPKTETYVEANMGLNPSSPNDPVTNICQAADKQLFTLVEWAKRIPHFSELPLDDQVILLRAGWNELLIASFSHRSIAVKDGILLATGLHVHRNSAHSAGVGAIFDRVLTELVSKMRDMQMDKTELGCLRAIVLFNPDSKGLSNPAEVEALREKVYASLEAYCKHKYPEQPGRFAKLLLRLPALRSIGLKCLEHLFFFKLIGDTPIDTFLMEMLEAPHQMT
Nuclear receptor subfamily 1 group I member 3 (Homo sapiens), sequence (Q14994 whole entry, looked up): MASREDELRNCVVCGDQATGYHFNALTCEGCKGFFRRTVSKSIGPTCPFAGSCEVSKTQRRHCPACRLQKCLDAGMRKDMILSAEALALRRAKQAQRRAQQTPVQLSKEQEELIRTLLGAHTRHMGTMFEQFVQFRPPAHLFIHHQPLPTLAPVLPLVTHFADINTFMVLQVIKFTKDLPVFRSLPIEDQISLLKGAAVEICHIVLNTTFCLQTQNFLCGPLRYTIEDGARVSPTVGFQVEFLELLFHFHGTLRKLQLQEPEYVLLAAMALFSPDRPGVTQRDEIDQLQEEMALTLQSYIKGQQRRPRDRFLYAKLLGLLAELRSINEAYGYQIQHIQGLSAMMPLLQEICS

SMILES | Potency [1] | outcome [2] | outcome [3] | Potency [4] | outcome [5] | Potency [6] | outcome [7] | outcome [8] | Potency [9] | outcome [10] | outcome [11] | outcome [12] | outcome [13] | outcome [14] | Potency [15] | outcome [16] | outcome [17] | outcome [18] | outcome [19] | Potency [20]
COc1c2occc2c(OC)c2c(=O)cc(C)oc12 | inactive | inactive | inactive | inactive | inactive | inactive | inactive | inactive | 13.3 µM (active) | inactive | inactive | inactive | inactive | inactive |  |  |  |  |  | 
C=CCCCC | inactive | inactive | inactive | inactive | inactive | inactive | inactive | inactive | inactive | inactive | inactive | inactive | inactive | inactive | inactive | inactive |  |  |  | 
CC1=C(C(=O)O)N2C(=O)[C@@H](NC(=O)[C@H](N)c3ccccc3)[C@H]2SC1 |  | inactive | inactive | inactive |  | inactive | inactive | inactive | inactive | inactive |  | inactive | inactive | inactive | inactive |  | inactive | inactive | inactive | inactive
CC/C=C\CCOC(=O)c1ccccc1O | inactive | inactive | inactive | inactive |  | 17.8 µM (active) | inactive | inactive | inactive | inactive |  | inactive | inactive |  | inactive | inactive |  | inactive | inactive | inactive
Cc1cccc(Cl)c1 | inactive | inactive | inactive | inactive | inactive | inactive | inactive | inactive | inactive | inactive | inactive | inactive | inactive | inactive | inactive | inactive |  |  |  | 
CCOC(=O)CC1(C)OCC(C)O1 (stereo not given) | inactive | inactive | inactive | inactive | inactive |  | inactive | inactive | inactive | inactive | inactive | inactive |  |  | inactive | inactive |  |  |  | 
Cc1c(NC(=O)c2cccnc2)c(=O)n(-c2ccccc2)n1C | inactive | inactive | inactive | inactive | inactive | inactive | inactive | inactive | inactive | inactive | inactive | inactive | inactive | inactive | inactive |  |  |  |  | 
CC(S)C(C)S (stereo not given) | inactive | inactive | inactive | inactive | inactive |  | inactive | inactive | inactive | inactive | inactive | inactive |  | inactive | inactive | inactive |  |  |  | 
